PubChem BioAssay AID2732 (Emory University Molecular Libraries Screening Center, 2010)
The whole screen tested about 220,000 compounds, of which about 8,200 (3.7%) were called active.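 How the source made its calls: active means compounds that reduced the stress-induced luciferase reporter signal by more than about 70% of percent inhibition (limit read from the data); inactive means the rest.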 The full list was thinned out, with actives kept by preference.

assay: inhibitors of CHOP promoter induction, primary screen, cell-based, unfolded protein response, luciferase reporter (AID 2732); conditions: CHO-K1 CHOP-promoter luciferase, tunicamycin-induced, 15-18 h; at 10 µM; active compounds read high;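 further: 0% = tunicamycin plus vehicle and 100% = wells without tunicamycin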

inhibition, active:
FC(F)(F)c1nc2ccccc2nc1N/N=C/c1ccc(Cl)cc1 70.3%
Fc1ccccc1C(c1nnnn1Cc1ccc2c(c1)OCO2)N1CCN(Cc2ccccc2)CC1 (stereo not drawn) 97.9%
Oc1c(Cl)cc(Cl)c(Cl)c1Cc1c(O)c(Cl)cc(Cl)c1Cl 93.3%
Cc1nc(NCCN)c(C#N)c2c1COC(C)(C)C2 74.9%
COC(=O)C1NN=C(C(=O)c2ccc(Br)cc2)C1c1cccc(Br)c1 (stereo not drawn) 75.1%
NC(N)=Nc1nc2ccc(Br)cc2c(=O)[nH]1 74.1%
CC(C)=CCc1c(O)c(CC=C(C)C)c2occ(-c3ccc(O)cc3)c(=O)c2c1O 104%
CC(C)Cc1nc(N2CCOCC2)c(C#N)c2c1CCC2 91.2%
Cc1ccc2nc(Nc3ccccc3O)nc(-c3ccccc3)c2c1 85.7%
CCc1ccc2c(c1)C(c1ccc([N+](=O)[O-])cc1)=NNC(c1ccccc1)=N2 93.7%
CCOC(=O)Cn1c2c(c(-c3ccccc3OC)cc1=O)CCCC2 77.2%
S=c1[nH]nc(-c2cc(-c3ccccc3)n[nH]2)n1/N=C/c1c2ccccc2cc2ccccc12 74%
Cc1ccc(S(=O)(=O)N2CCN(Cc3cccc(C)c3O)CC2)cc1 83%
COc1ccc(C(=O)Nc2ccccc2C(=O)N/N=C/c2ccc(O)c(OC)c2)cc1 88.8%

inhibition, inactive:
CC12CN3CCN(CC(C3)/C1=N\NC(=O)c1ccccc1N)C2 7.18%
O=C(NC(=O)N1CCSCC1)c1c(Cl)cccc1Cl 12.1%
O=C(NC1CC1)c1cccc(Br)c1 20.9%
CC(C)C(=O)N1CCC2(CC1)Oc1ccc(F)cc1C(=O)C21CC(c2ccccc2)=NO1 (stereo not drawn) 19.9%
COc1ccc(NC2=CC(=S)NC(C)(C)C2)cc1 0.78%
COc1ccc([N+](=O)[O-])cc1N(CC(O)CN(CC(C)C)CC(C)C)S(=O)(=O)c1ccc(C)cc1 (stereo not drawn) 9.51%
C/C(=N/NC(=O)CC(=O)N/N=C(\C)c1ccc([N+](=O)[O-])cc1)c1ccc([N+](=O)[O-])cc1 -0.51%
COc1ccc(CCNC2=CC(=O)CC(C)(C)C2)cc1 6.34%
Cc1ccc(Oc2ccc(N)cc2)cc1 37.7%
COc1ccc(C2c3ccc(O)cc3Oc3ncn(CCCO)c(=N)c32)cc1OC (stereo not drawn) 11.6%
O=[N+]([O-])c1ccc2nc(-c3ccccn3)[nH]c2c1 -8.07%
Cn1c(=O)c(=O)n(C)c2cc(S(=O)(=O)NCCN3CCN(c4ccccc4F)CC3)ccc21 10.2%
Cc1ccccc1NC(=O)Nc1ccccc1N1CCCCC1 28.6%
CCc1ccc(S(=O)(=O)Nc2ccc(C)c(NS(C)(=O)=O)c2)cc1 16.4%
CC(C)C[C@H](CO)Nc1nc(N(C)c2cccc(Cl)c2)c2ncn(C(C)C)c2n1 21.8%
O=C(/C=C/c1ccc(Cl)cc1)Nc1ccc(S(=O)(=O)Nc2ncccn2)cc1 15.1%
CCN1C(=O)/C(=C\N2CCN(c3ccccc3)CC2)SC1=S 23.4%
O=C(Nc1ccccc1N1CCN(c2ccccc2)CC1)c1cccc(F)c1 44.2%
CNC(=O)C(NC(=O)c1ccccc1)=C(C)C 1.37%
COc1cc(/C=C2/C(=O)ON=C2C)ccc1OCc1ccccc1F -26.4%
Clc1ccc(CSc2nnc3c(n2)[nH]c2ccccc23)cc1 10.8%
CCOc1ccc(N2C(=O)CC(N(O)c3ccccc3)C2=O)cc1 (stereo not drawn) -34%
O=C(Nc1ccccc1)OCc1cc(-c2ccc(Cl)cc2)on1 -15.4%
COCCN1C2=C(COC(C)(C)C2)C(=S)NC1c1ccccc1 (stereo not drawn) 12.9%
COc1cccc(NC(=O)c2ccc(S(=O)(=O)N(C)C)cc2)c1 -15.2%
Cc1ccc(C(=O)N/C(=C/c2ccc(-c3cccc([N+](=O)[O-])c3)o2)C(=O)NCCCN(C)C)cc1 8.44%
O=C(COC(=O)CCc1nc2ccccc2c(=O)[nH]1)Nc1ccc(N2CCOCC2)cc1 12.7%
COc1ccc2nc(Nc3nc4ccc(NC(C)=O)cc4s3)sc2c1 -58.2%
COc1ccc2c(CC(=O)OCC(=O)NC(N)=O)coc2c1 8.09%
CCCCCC(=O)NC(=S)NNC(=O)c1ccc([N+](=O)[O-])cc1 26.4%
COC(=O)CNS(=O)(=O)c1ccc(OC)cc1 3.65%
COc1ccc(Cn2cccc(NC(=O)Nc3ccc(C#N)cc3)c2=O)cc1 62.7%
Cc1ccc(C(=O)NC(=S)Nc2ccc3[nH]c(=O)[nH]c3c2)cc1C 1.63%
COc1ccc(CCNC(=O)C(=O)Nc2ccc3nc4n(c(=O)c3c2)CCCCC4)cc1OC 8.36%
CC(Oc1ccc(Cl)cc1)C(=O)OCC(=O)Nc1ncc(Cl)cc1Cl (stereo not drawn) 2.69%
Cc1nc(N)sc1N=Nc1c(C)n(C)n(-c2ccccc2)c1=O 4.59%
c1ccc(-c2ccnc3nc(-n4cccc4)nn23)cc1 7.91%
CC(/C=C/c1ccco1)=N/NC(=O)C1COc2ccccc2O1 (stereo not drawn) 0.12%
Cn1nccc1NS(=O)(=O)c1ccc(F)cc1 -5.82%
COCCn1c(=NC(=O)c2ccccc2[N+](=O)[O-])sc2cc(S(C)(=O)=O)ccc21 -7.33%
Cc1ccc(C(=O)NNC2=Nc3cc([N+](=O)[O-])ccc3OC2)cc1 -15.9%
Cc1noc(C)c1COC(=O)COc1ccc(-c2ccccc2)cc1 10.1%
Cc1ccc(NC(=O)COC(=O)CCc2nc3ccccc3n2-c2ccccc2)c(C)c1 2.62%
COC(=O)c1scc(S(=O)(=O)C(C)(C)C)c1-n1cccc1 6.86%
CNc1ncnc2c1ncn2[C@@H]1O[C@H](CO)[C@H](O)C1O (stereo partly drawn) 10.8%
CC(=O)Nc1ccc(/C=N/NC(=O)c2cccs2)cc1 -21.6%
Cc1cc(SCC(=O)c2ccccc2)nc(SCC(=O)c2ccccc2)n1 15.9%
COc1ccc(Nc2nc(NCc3ccco3)nc(N/N=C/c3ccccc3Cl)n2)cc1 -19.9%
Cc1ccc(-c2nc3ccccc3[nH]c2=O)cc1 -30.2%
COC(=O)c1sc(SC)c(S(=O)(=O)C(C)C)c1N/N=C(\C#N)S(=O)(=O)c1ccccn1 5.06%
CCn1c2ccccc2c2cc(NC(=O)Nc3ccc([N+](=O)[O-])cc3C)ccc21 31.1%
Cc1cccc(-n2c(N)c(C(=O)N3CCN(C)CC3)sc2=S)c1 -3.45%
Cc1ccc(C(=O)c2c(NC(=O)c3ccccc3)sc(C)c2C)cc1 53.1%
C=CCNC(=O)c1ccc(C)c(Br)c1 24.2%
